This passage reports growth results from PubChem BioAssay (NCI).

Molecules are shown by their SMILES. The panel holds about 83,000 compounds, 20% with a hit somewhere; the sample as a whole holds those more often.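 Plates (96-well) were seeded with cells, treated with compound at one concentration, and incubated for 48 hours before percent growth was determined.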 Activity calls are given as the source filed them. Rule for the calls: active = growth percent below 10; inactive = the rest.

This test deals with SNB-75 CNS. Description: NCI-60 one-dose screen, 48 h (100 = growth as untreated, 0 = no growth, -100 = all killed). The conditions noted are these: 10 µM unless noted.
Turning to `CN([O-])c1nc(N(C)[O-])nc(N2CCOCC2)n1.CN([O-])c1nc(N(C)[OH2+])nc(N2CCOCC2)n1.[Fe+3]`, the growth is 96.1% [100 µM] (inactive).
The value for `CCOP(=O)(OCC)c1nc(-c2ccccc2)oc1NCc1cccnc1` was 92.9% (inactive); that for `CCn1c(SCC(=O)c2ccc(Br)cc2)nnc1-c1ccncc1` was 81.7% (inactive).
On to `CCCCNc1ccc(C#N)c(OCCN(CC)CC)c1`, for which the growth is 88.2% (inactive).
On to `N#Cc1c(-c2ccc(Cl)cc2)nc(NN=Cc2cccc(O)c2)nc1N1CCOCC1`, for which the growth was 46.1% (inactive).
In the case of `CS(=O)(=O)Nc1cc(-c2ccc3ncnc(Nc4c(Cl)ccc5c4OCO5)c3c2)cnc1Cl`, the growth is -19.5% (active).
Take `Fc1cccc(CNc2c3ccccc3nc3ccccc23)c1F`: the growth was 78.8% (inactive).
Turning to `COC(=O)CNC(=O)[C@H](Cc1ccccc1)NCc1ccncc1`, the growth is 92.4% (inactive).
In the case of `O=C(NCCCN1CCOCC1)c1cccc(N2C(=O)/C(=C/c3ccc(F)cc3)SC2=S)c1`, the growth is 62.5% (inactive).
For the molecule `O=[N+]([O-])/C(=C/C=C/c1ccccc1)c1ccccc1`, the growth was 57.3% (inactive).
The value for `Cn1cc(-c2csc(-c3c[nH]c4ccc(Br)cc34)n2)c2cnccc21` was -95.8% (active); that for `C=C(C)[C@@H]1CC[C@]2(C(=O)N3CCN(C)CC3)CC[C@]3(C)[C@H](CC[C@@H]4[C@@]5(C)CC(=C/c6ccncc6)/C(=N/O)C(C)(C)[C@@H]5CC[C@]43C)[C@@H]12` was 66.1% (inactive).
Consider `COc1cc(N2C(=O)[C@H](O)C2c2ccc(SC)cc2)cc(OC)c1OC` (stereo partly drawn), for which the growth was 83.8% (inactive).
